Measured potencies and affinities stand elsewhere. Activity calls are given as the source filed them. No rule for the calls is given here.
System: Drosophila melanogaster bursicon receptor LGR2 (rickets)
Experiment: blockers of bursicon-stimulated LGR2 cAMP reporter – cell-based, HEK293, CRE-luciferase reporter, cherry pick, set 2, dose response (AID 743343)
Conditions: bursicon-induced cAMP antagonist; series mostly up to 35 µM

SMILES | outcome
O=C(O)c1nn(Cc2ccc(Cl)cc2Cl)c2ccccc12 | inactive
Cc1ccc2c(c1)C1CN(C)CCC1N2C(=O)c1cn(-c2ccccc2)nc1-c1ccccc1 (stereo not drawn) | inactive
O=c1c2ccccc2nc(/C=C/c2ccc([N+](=O)[O-])o2)n1-c1ccc(O)cc1 | inactive

Source: PubChem BioAssay AID743343 (Broad Institute, 2014)
